# Screening data from PubChem BioAssay.
# FLuc counter: counter-screen for miR-21 project: firefly luciferase inhibitors or activators; P08659; purified FLuc, Km substrates, luminescence inhibition; Potency, µM (titrated, usually from 57.5 µM), without a hit: top-dose activity change, negative = inhibition, most hits filed as inhibitors; actives 6.9% (n = 360,000); AID 588342;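 note: plate controls were vehicle for no effect and reference inhibitor for full effect; nearly all actives have a fitted effect of over 55% in size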
# Target sequence (P08659 whole entry, looked up): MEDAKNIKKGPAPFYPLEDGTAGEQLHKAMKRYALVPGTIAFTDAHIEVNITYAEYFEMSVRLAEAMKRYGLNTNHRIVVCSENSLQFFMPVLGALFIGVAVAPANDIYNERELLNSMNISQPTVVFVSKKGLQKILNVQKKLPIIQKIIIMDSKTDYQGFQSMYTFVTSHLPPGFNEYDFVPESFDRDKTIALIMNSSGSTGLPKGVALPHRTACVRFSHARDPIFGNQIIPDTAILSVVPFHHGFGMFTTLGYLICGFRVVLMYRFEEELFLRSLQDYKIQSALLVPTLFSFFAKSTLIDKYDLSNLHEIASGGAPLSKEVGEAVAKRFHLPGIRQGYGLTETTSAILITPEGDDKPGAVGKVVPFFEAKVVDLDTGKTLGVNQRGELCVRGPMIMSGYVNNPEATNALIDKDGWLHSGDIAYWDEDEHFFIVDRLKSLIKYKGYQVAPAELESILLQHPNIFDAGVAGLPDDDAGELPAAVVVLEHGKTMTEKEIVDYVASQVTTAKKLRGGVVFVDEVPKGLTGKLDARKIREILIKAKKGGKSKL
#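 Purified P. pyralis luciferase, 10 nM final, with Km-level 10 uM D-luciferin and 10 uM ATP in 50 mM Tris acetate pH 7.5, 10 mM Mg acetate, 0.01% Tween-20, 0.05% BSA; 6-point qHTS titration about 60 µM downward; luminescence read.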
# ELG1 DNA repair: blocks ELG1-dependent DNA repair in HEK293T cells; HEK293T ELG1-luciferase reporter, luminescence, 16 h; DNA damage induced by 5-fluorouridine; Potency, µM (doses to about 46.1 µM), inactives show top-dose activity change, negative = inhibition, most hits filed as inhibitors; actives 2.3% (n = 330,000); AID 504467; note: % is set by controls: 0 for no effect and ±100 for the full control effect; nearly all actives have a fitted effect of over 55% in size
#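 5-Fluorouridine DNA damage + compound/DMSO, 2,000 cells/well, 16 h, 37 °C/5% CO2. ONE-Glo, 30 min RT, luminescence. Readout = decrease in reporter signal.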
# NPC1 prom act: NPC1 promoter activation; Huh7 NPC1 promoter luciferase reporter, 24 h; Potency, µM (series often up to 9.22 µM), for the others: at the top dose activation, hits mostly activators; actives 2.4% (n = 320,000); AID 485313; note: % of control where 0% means no effect; nearly all actives have a fitted effect of over 60% in size
#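 Luminescence read-out of NPC1 promoter-driven luciferase in stably transfected Huh7 cells; compounds delivered in DMSO and left 24 h at 37C, 5% CO2, qHTS titration format.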
# SMN2 splice up: enhancers of SMN2 splice variant expression; HEK293 SMN2-luciferase splicing reporter, luminescence, 30-36 h; actives 2.8% (n = 210,000); Potency, µM (top dose mostly 46.1 µM), for the others: top-dose activity change, positive = activation, most hits filed as activators; note: % of control where 0% means no effect; nearly all actives have a fitted effect of over 55% in size
#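 HEK293 cells carry an SMN2 […]–luciferase reporter in which exon 7 inclusion puts luciferase in frame. Cells were plated 10-12 h before compound addition, then incubated 30-36 h at 37C. ONE-Glo luminescence was read; sodium butyrate at 4.5 mM final served as control.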
# ELG1 genotoxic: induces genotoxicity in HEK293T cells with luciferase-tagged ELG1 | HEK293T ELG1-luciferase reporter, luminescence, 16 h | Potency, µM (highest dose often 46 µM), without a hit: at the highest dose activity change, positive = activation, actives largely listed as activators | actives 1.3% (n = 330,000); note: % of control where 0% means no effect; nearly all actives have a fitted effect of over 60% in size
#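 Genotoxicity was scored as increased ELG1-luciferase reporter signal, measured by ONE-Glo luminescence (30 min, room temperature). Compound or vehicle exposure of the HEK293T reporter cells lasted 16 hr at 37°C.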
# Rab9 prom act: activators of Rab9 promoter. actives 2.8% (n = 320,000). Huh7 Rab9 promoter-luciferase reporter, luminescence, 24 h. Potency, µM (series often up to 9.22 µM), for the others: top-dose activation, negative = inhibition, most hits filed as activators; note: % of control where 0% means no effect; nearly all actives have a fitted effect of over 60% in size
#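 Luciferase signal after 10 min detection reagent at ambient indicates Rab9 promoter upregulation; stably transfected Huh7 cells were treated 24 h with compound in DMSO at 37 °C, 5% CO2.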
# Starred values were filed as active, the others as inactive; ? = inconclusive; · = no result shown; [ ] = remark or other dose. Shown are actives, neighbours in structure and some others; about 9.2% of the full set was active somewhere. Calls come from the whole dose curve; as a rule, active = well fitted curve in the direction sought with a large enough effect; inconclusive = small, poorly fitted or top-dose-only effect, or another doubt; inactive = no such curve, though single readings can be large; an effect the other way counts as inactive or inconclusive. Potency is the fitted concentration of half-maximal effect.
SMILES,FLuc counter,ELG1 DNA repair,NPC1 prom act,SMN2 splice up,ELG1 genotoxic,Rab9 prom act
CC(=O)c1cccc(NC(=O)c2cccc(N3C(=O)c4ccccc4C3=O)c2)c1,-15%,7%,0%,·,9%,2%
COc1ccc(/C=C/c2nc(S(=O)(=O)c3ccccc3)c(NCCCN(C)C)o2)cc1OC,-1%,20%,-9%,·,7%,-2%
COC(=O)c1cn[nH]c1NC(=S)Nc1ccccc1C,7.6µM*,?,?,4%,?,3.5µM*
O=S1(=O)NC2c3ccccc3CC2O1 (configuration not stated),-9%,3%,1%,·,-4%,0%
CN(C)S(=O)(=O)c1cccc(NC(=O)C2CCN(S(=O)(=O)c3cccs3)CC2)c1,·,21µM*,·,·,-8%,·
CN1CCN(c2ccc(NC(=O)c3ccc([N+](=O)[O-])o3)cc2Cl)CC1,9.5µM*,?,?,·,?,?
CS(=O)(=O)c1ccc2nc(NC(=O)c3cccc(NS(=O)(=O)c4ccc(F)c(F)c4)c3)sc2c1,24µM*,?,12%,-1%,-2%,1%
COc1ccc(C(=O)CC2(O)C(=O)N(CCc3ccccc3)c3ccc(Br)cc32)cc1OC (configuration not stated),-17%,·,·,-15%,·,·
O=C(Nc1cccc(C(F)(F)F)c1)c1cc(-c2ccc(Cl)cc2)on1,4%,·,·,-9%,·,·
O=C(c1ccc(-n2cccn2)cc1)N1CCc2ccccc2C1,?,?,5%,·,9%,21%
Cc1ccc(NC(=O)c2cc3c(s2)CCCC3)cc1S(=O)(=O)Nc1ccccc1Cl,17µM*,23µM*,-7%,-60%,-8%,-5%
COc1ccccc1NC(=O)Cn1c(=O)n(-c2cccc(C(C)=O)c2)c(=O)c2c3c(sc21)CN(C(C)=O)CC3,7%,·,·,1%,·,·
N#C/C(=C/c1ccc(N2CCOCC2)o1)c1ccc(Br)cc1,8.5µM*,?,?,?,7%,?
O=C(c1ccccc1)c1ccc(Sc2ccc([N+](=O)[O-])cc2)cc1,-1%,12µM*,-6%,·,-4%,-14%
O=C(Nc1cc(-c2ccccc2)cs1)c1ccco1,7.6µM*,?,?,·,16µM*,3.5µM*
Cc1nc2ccc(NC(=O)Cc3ccsc3)cc2s1,12µM*,?,2.8µM*,?,12µM*,?
CCOC(=O)c1ccc(NC(=O)CC(C)n2nc(C)cc2C)cc1 (configuration not stated),-2%,·,·,·,·,·
Clc1ccc(/C=N/Nc2nnc(Cl)c3ccccc23)cc1,?,?,?,11µM*,?,?
CCOC(=O)Cn1nnc(-c2cccc(OC)c2)n1,11µM*,20%,-1%,-6%,6%,5%
C#CCN1C(=O)S/C(=C\c2cc3c(cc2OC)OCO3)C1=O,1%,17%,9%,·,2%,8%
COc1cc(/C=N/NC(=O)c2[nH]nc3c2CCc2ccccc2-3)ccc1O,27µM*,?,1%,0%,-4%,0%
Cc1cc(NC(=O)c2cncc(Br)c2)ccc1NC(=O)c1cc2ccccc2o1,0%,?,1%,·,?,-1%
C/C(=N/NC(=O)c1ccco1)c1cccnc1,-2%,?,-1%,28%,-8%,0%
Cc1csc(=O)n1CCC(=O)OCc1nnc(-c2ccc([N+](=O)[O-])cc2)o1,1%,11%,0%,·,4%,11%
C=C(C)C1CC=C(C)/C(=N/NC(=O)c2cccs2)C1 (configuration not stated),4.8µM*,?,?,?,?,?
SMILES,FLuc counter,ELG1 DNA repair,NPC1 prom act,SMN2 splice up,ELG1 genotoxic,Rab9 prom act
COc1ccc(NC(=O)c2cncc(Br)c2)c(S(=O)(=O)N2CCOCC2)c1,-1%,11µM*,1%,1%,-16%,0%
CCOC(=O)CCc1c(C)c2ccc(OCC(=O)N3CCOCC3)c(C)c2oc1=O,-2%,?,6%,·,-4%,5%
O=C(Cn1cc(S(=O)(=O)Cc2ccc([N+](=O)[O-])cc2)c2ccccc21)N1CCOCC1,-1%,-1%,-4%,·,-7%,-3%
Fc1cc(F)c2nc(N3CCCCC3)sc2c1,15µM*,?,?,?,?,27%
COC(=O)c1sc(S(=O)(=O)N2CC(C)OC(C)C2)c(C(=O)OC)c1C (configuration not stated),-5%,6%,-2%,·,-4%,-3%
CC(=O)c1cccc(NC(=O)NC(C)c2ccncc2)c1 (configuration not stated),6%,-6%,3%,-26%,3%,1%
CCCc1ccc(OCc2ccc(C(=O)O)o2)c(OC)c1,4.8µM*,?,0.45µM*,2.5µM*,?,0.32µM*
O=C(CSc1nc(-c2ccccc2)c(-c2ccccc2)o1)NC1CCS(=O)(=O)C1 (configuration not stated),-10%,23µM*,-3%,-20%,0%,1%
COC(=O)Cc1ccc(OCc2ccc(Cl)nc2)cc1,15µM*,?,2.5µM*,·,?,?
CCc1cc2c(SC(C)C(=O)NC3CCCC3)ncnc2s1 (configuration not stated),·,?,·,·,-1%,·
C/C(=N/NC(=O)c1ccc(Br)s1)c1cccnc1,15µM*,?,28%,·,11%,?
Cc1ccc(NC(=O)c2c(C)nc3ccccn23)cc1C,8.5µM*,?,3.2µM*,13µM*,-1%,1.8µM*
Cc1ccc(-n2c(SC3CCOC3=O)nc3ccccc3c2=O)cc1 (configuration not stated),0%,10%,-1%,81%,-1%,0%
CCOC(=O)c1ccc(NC(=O)c2cccc(C)c2[N+](=O)[O-])cc1,?,8%,10%,·,3%,1%
CCc1ccc2c(COC(=O)C3CSC4(C)CCC(=O)N34)cc(=O)oc2c1 (configuration not stated),?,18%,-2%,·,1%,3%
COc1ccc(OC)c(/C=C/C(=O)OCC(=O)N2C(C)CCCC2C)c1 (configuration not stated),·,21µM*,·,·,-5%,·
O=C(N/N=C/C1CC=CCC1)c1ccc(O)cc1O (configuration not stated),19µM*,23%,-1%,4%,0%,3%
O=C(COc1ccc(Cl)cc1Cl)c1ccc[nH]1,17µM*,?,?,·,?,?
Cc1ccc(C(=O)Nc2cccc(C(=O)O)c2)cc1S(=O)(=O)N1CCCCC1,0.34µM*,?,0.79µM*,11µM*,?,0.4µM*
O=C(NCC1COc2ccccc2O1)c1ccc(NC(=O)c2ccco2)cc1 (configuration not stated),1%,-12%,4%,23%,0%,5%
COc1cc(OC)cc(C(=O)NCCc2cnc[nH]2)c1,0%,9%,0%,·,0%,-1%
Cc1ccc(NC(=O)COC(=O)c2nn(C)cc2Cl)cc1,-3%,2%,-4%,·,8%,16%
COC(=O)c1ccc(C(=O)NC(=S)Nc2nc3c(s2)CC(C)CC3)cc1 (configuration not stated),-9%,?,20%,16µM*,12%,3%
Cc1cccc(N2CCN(S(=O)(=O)c3ccc(Cl)nc3)CC2C)c1 (configuration not stated),·,3%,·,·,-4%,·
CCN(CC)C(=O)c1cc(-c2ccccc2OC)on1,17µM*,?,?,12%,?,?
